Test results: PubChem BioAssay (EPA / NIEHS)
Results filed as inconclusive are left out. Active and inactive are the calls of the source. Rule for the calls, unless noted: active = hit-call score of the fitted dose curve at least 0.9, where 1 is the maximum; inactive = score below 0.9.

What was measured:
CD69, CD69 (gene 969) = assay: BSK_SAg_CD69: BioMAP Diversity Plus: SAg Assay for CD69 Biomarker Activity (AID 2283089); details: primary human HUVEC with PBMC; actives raise or lower the signal;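 for AC50: cell surface CD69 protein quantified by ELISA with fluorescence detection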
How it was run: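 Primary human vascular co-culture (umbilical vein endothelium with peripheral blood mononuclear cells) exposed to test chemical for 24 h. CD69 levels quantified by fluorescence ELISA; DMSO served as negative control for bidirectional fitting.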

[1] = read-out: Monocyte Chemoattractant Protein-1 (MCP1), CCL2 (gene 6347); assay: BSK_SAg_MCP1: BioMAP Diversity Plus: SAg Assay for Monocyte Chemoattractant Protein-1 (MCP1) Biomarker Activity (AID 2283090); details: primary human HUVEC with PBMC; actives raise or lower the signal
How it was run: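 Values derive from bidirectional fitting of ELISA-measured MCP1 against DMSO controls. Readings were taken 24 h after dosing human vascular endothelial cells co-cultured with peripheral blood mononuclear cells under superantigen stimulation.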

[2] = read-out: Monokine induced gamma interferon (MIG), CXCL9 (gene 4283); assay: BSK_SAg_MIG: BioMAP Diversity Plus: SAg Assay for Monokine induced gamma interferon (MIG) Biomarker Activity (AID 2283092); details: primary human HUVEC with PBMC; actives raise or lower the signal
How it was run: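 Endothelial cells and PBMC were co-cultured, exposed to test chemicals, and sampled 24 h later. MIG was measured by ELISA, and responses were fitted in both directions relative to DMSO.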

[3] = BSK_SAg_PBMCCytotoxicity: PBMC Cytotoxicity Assessment in the BioMAP Diversity Plus: SAg Assay (AID 2283093); details: primary human HUVEC with PBMC;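 note: PBMC viability measured as Alamar Blue reduction fluorescence at 546/580 nm; fitted both ways against DMSO so a hit may be loss or gain of signal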;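 for AC50: PBMC superantigen activated with SEB plus TSST-1 one hour after compound addition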
How it was run: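 Alamar Blue reduction (6 h, 546/580 nm) reports PBMC cytotoxicity after 90 h superantigen activation (SEB, TSST-1; 20 ng/mL final each) with 1 h compound pre-treatment. Gain or loss of signal fitted versus DMSO.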

[4] = read-out: Interleukin-8 (IL8), CXCL8 (gene 3576); assay: BSK_SAg_IL8: BioMAP Diversity Plus: SAg Assay for Interleukin-8 (IL8) Biomarker Activity (AID 2283094); details: primary human HUVEC with PBMC; actives raise or lower the signal
How it was run: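 HUVEC/PBMC co-culture, 24 h post-dose; IL-8 by ELISA. Gain or loss of signal fitted bidirectionally vs DMSO baseline.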

[5] = BSK_SAg_Proliferation: Cell Proliferation Assessment in the BioMAP Diversity Plus: SAg Assay (AID 2283095); details: primary human HUVEC with PBMC;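 note: relative cell number as total protein by SRB absorbance in sub-confluent culture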
How it was run: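 HUVEC/PBMC co-culture, 96-well. TCA-fixed (10%), 0.1% SRB stain, A560 at 96 h. Protein content used as viability readout; bidirectional fitting vs DMSO control.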

[6] = BSK_SAg_SRB: Viability Assessment in the BioMAP Diversity Plus: SAg Assay (AID 2283096); details: primary human HUVEC with PBMC;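 note: cells read one day after compound addition; hits may be either gain or loss of signal compared with DMSO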
How it was run: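 This overt-cytotoxicity endpoint quantifies protein in human endothelial/PBMC co-cultures at 24 h using SRB absorbance (560 nm) after trichloroacetic acid fixation. Values reflect signal change from the DMSO negative control, fitted bidirectionally.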

[7] = molecular target: human CYP2D6, CYP2D6 (gene 1565) (UniProt P10635); assay: NVS_ADME_hCYP2D6: NovaScreen (NVS) CYP450-related Enzyme Activity (ADME) Assay for human CYP2D6 (AID 2283107; active = hit-call score of the fitted dose curve at least 0.9, where 1 is the maximum)
human CYP2D6, CYP2D6 (gene 1565), sequence (P10635 whole entry, looked up): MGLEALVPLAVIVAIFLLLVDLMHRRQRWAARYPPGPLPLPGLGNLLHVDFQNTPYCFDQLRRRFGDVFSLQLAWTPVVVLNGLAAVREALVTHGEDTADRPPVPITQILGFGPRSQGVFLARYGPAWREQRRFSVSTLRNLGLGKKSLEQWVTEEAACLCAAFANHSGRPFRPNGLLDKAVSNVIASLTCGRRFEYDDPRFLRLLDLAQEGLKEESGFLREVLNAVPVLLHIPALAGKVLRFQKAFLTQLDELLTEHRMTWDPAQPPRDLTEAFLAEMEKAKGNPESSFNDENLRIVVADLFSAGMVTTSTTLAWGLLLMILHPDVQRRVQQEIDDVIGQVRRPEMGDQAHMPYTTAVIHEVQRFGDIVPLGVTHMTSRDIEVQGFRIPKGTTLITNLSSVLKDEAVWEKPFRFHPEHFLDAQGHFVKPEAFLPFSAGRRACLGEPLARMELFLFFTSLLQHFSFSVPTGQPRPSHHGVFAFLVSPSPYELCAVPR
How it was run: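 Cell-free assay using recombinant human CYP2D6 expressed in insect cells, with a fluorogenic substrate read after 1 h. Primary screen in duplicate at 10 uM; actives followed up in concentration series. Loss of signal fitted relative to acetonitrile.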

[8] = molecular target: Cytochrome P450 2C19 (Homo sapiens) (UniProt P33261); assay: NVS_ADME_hCYP2C19: NovaScreen (NVS) CYP450-related Enzyme Activity (ADME) Assay for human CYP2C19 (AID 2283113; active = hit-call score of the fitted dose curve at least 0.9, where 1 is the maximum;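 note: potency for inhibition seen as loss of fluorescent signal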)
How it was run: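 Cell-free recombinant human CYP2C19 from insect cells, fluorescent substrate; activity read by fluorescence intensity 1 h after dosing. Primary screen in duplicate at 10 uM; actives retested in concentration series. Signal loss versus acetonitrile negative control.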

[9] = molecular target: human CYP19A1, CYP19A1 (gene 1588) (UniProt P11511); assay: NVS_ADME_hCYP19A1: NovaScreen (NVS) CYP450-related Enzyme Activity (ADME) Assay for human CYP19A1 (AID 2283098; active = hit-call score of the fitted dose curve at least 0.9, where 1 is the maximum;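 for AC50: potency for inhibitors seen as loss of fluorescent enzyme signal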)
human CYP19A1, CYP19A1 (gene 1588), sequence (P11511 whole entry, looked up): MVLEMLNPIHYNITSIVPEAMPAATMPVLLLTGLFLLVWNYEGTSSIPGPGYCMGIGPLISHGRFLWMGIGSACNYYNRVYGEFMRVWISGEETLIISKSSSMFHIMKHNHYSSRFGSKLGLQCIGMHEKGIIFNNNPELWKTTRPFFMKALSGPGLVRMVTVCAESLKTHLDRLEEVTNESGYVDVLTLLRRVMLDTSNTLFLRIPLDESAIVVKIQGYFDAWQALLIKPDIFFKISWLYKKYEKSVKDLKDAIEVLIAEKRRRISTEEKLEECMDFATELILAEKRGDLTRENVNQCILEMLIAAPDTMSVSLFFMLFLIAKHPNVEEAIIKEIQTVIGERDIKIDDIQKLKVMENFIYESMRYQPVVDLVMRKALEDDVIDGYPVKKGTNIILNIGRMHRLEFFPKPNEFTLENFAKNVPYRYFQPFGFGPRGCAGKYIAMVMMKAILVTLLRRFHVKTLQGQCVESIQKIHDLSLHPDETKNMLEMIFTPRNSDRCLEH
How it was run: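 Compounds were first screened at 10 uM in duplicate against purified enzyme, with a fluorogenic substrate and fluorescence intensity detection after 0.5 h. Inhibition appears as reduced signal against acetonitrile control.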

[10] = molecular target: human CYP1A2, CYP1A2 (gene 1544) (UniProt P05177); assay: NVS_ADME_hCYP1A2: NovaScreen (NVS) CYP450-related Enzyme Activity (ADME) Assay for human CYP1A2 (AID 2283102; active = hit-call score of the fitted dose curve at least 0.9, where 1 is the maximum;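 for AC50: potency for inhibition since loss of fluorescence marks reduced CYP1A2 activity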)
human CYP1A2, CYP1A2 (gene 1544), sequence (P05177 whole entry, looked up): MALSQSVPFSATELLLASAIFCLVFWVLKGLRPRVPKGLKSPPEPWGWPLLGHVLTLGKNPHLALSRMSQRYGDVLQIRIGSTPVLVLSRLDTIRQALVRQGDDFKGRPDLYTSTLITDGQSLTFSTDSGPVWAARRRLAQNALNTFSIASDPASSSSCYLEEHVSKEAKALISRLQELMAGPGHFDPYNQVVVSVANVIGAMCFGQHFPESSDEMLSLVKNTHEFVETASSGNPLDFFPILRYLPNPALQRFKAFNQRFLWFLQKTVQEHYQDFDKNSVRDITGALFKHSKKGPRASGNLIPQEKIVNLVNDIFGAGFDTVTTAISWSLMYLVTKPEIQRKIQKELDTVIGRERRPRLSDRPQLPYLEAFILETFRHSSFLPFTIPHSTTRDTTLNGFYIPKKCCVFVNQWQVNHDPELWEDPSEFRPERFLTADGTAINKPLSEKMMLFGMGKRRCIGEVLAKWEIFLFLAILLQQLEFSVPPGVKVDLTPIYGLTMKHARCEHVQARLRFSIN
How it was run: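 Recombinant human CYP1A2 from insect cells, cell-free, fluorogenic substrate; read 0.5 h after dosing with loss of fluorescence signal indicating inhibition. Primary screen in duplicate at 10 uM, acetonitrile as negative control.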

[11] = molecular target: human CYP2C9, CYP2C9 (gene 1559) (UniProt P11712); assay: NVS_ADME_hCYP2C9: NovaScreen (NVS) CYP450-related Enzyme Activity (ADME) Assay for human CYP2C9 (AID 2283108; active = hit-call score of the fitted dose curve at least 0.9, where 1 is the maximum)
human CYP2C9, CYP2C9 (gene 1559), sequence (P11712 whole entry, looked up): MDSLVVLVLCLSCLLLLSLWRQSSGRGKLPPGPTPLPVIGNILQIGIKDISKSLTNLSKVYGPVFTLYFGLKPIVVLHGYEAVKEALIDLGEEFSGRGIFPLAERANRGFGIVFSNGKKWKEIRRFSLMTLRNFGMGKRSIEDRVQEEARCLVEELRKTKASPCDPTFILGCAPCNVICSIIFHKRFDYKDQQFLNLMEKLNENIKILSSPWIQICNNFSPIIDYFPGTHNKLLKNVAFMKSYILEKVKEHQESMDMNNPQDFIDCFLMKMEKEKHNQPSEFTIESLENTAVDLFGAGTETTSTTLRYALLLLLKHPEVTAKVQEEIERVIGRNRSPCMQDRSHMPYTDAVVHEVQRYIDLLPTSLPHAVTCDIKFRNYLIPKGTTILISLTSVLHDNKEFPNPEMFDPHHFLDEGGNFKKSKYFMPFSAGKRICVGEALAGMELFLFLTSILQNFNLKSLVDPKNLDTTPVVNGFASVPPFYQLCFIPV
How it was run: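 Cell-free assay of recombinant human CYP2C9 produced in Sf9 cells, with enzyme activity read by fluorescence intensity 0.75 h after compound addition. Loss of signal versus an acetonitrile negative control indicates inhibition. Primary screen used 10 uM in duplicate; actives were retested in concentration series.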

[12] = molecular target: Cytochrome P450 3A4 (Homo sapiens) (UniProt P08684); assay: NVS_ADME_hCYP3A4: NovaScreen (NVS) CYP450-related Enzyme Activity (ADME) Assay for human CYP3A4 (AID 2283110; active = hit-call score of the fitted dose curve at least 0.9, where 1 is the maximum)
Cytochrome P450 3A4 (Homo sapiens), sequence (P08684 whole entry, looked up): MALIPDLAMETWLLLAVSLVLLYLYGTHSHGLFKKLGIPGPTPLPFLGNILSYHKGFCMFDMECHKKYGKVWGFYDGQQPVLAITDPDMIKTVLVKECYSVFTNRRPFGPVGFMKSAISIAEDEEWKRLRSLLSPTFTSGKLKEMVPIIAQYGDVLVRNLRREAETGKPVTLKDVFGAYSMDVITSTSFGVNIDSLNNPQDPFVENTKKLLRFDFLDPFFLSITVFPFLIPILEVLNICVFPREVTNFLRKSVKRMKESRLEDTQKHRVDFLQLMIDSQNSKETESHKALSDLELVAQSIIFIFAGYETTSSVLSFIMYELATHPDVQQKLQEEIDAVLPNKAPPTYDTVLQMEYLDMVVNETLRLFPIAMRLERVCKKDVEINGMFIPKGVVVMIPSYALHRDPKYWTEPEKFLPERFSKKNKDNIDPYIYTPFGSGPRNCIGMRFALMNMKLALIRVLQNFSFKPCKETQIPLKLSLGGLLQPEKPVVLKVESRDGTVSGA
How it was run: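 Activity is derived from decreased fluorescence intensity relative to acetonitrile, measured 0.33 hour after dosing insect-cell-expressed CYP3A4 in a cell-free format. Screening used 10 uM in duplicate before concentration-response follow-up.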

Measured: AC50

CN(C)N=O
inactive: CD69, CD69 (gene 969) | [1] | [2] | [3] | [4] | [5] | [6]

CCC(=O)C(CC(C)N(C)C)(c1ccccc1)c1ccccc1 (stereo unspecified)
inactive: CD69, CD69 (gene 969) | [1] | [2] | [3] | [4] | [5] | [6]
active: [7] 1.23 µM

Oc1ccc(-c2ccccc2)cc1
inactive: CD69, CD69 (gene 969) | [1] | [2] | [3] | [4] | [5] | [6]
active: [8] 470 nM

Fc1ccc(C2(Cn3cncn3)OC2c2ccccc2Cl)cc1 (stereo unspecified)
active: [9] 1.86 µM | [10] 5.36 µM | [11] 6.5 µM | [12] 5.96 µM | [8] 1560 nM

CC(C)CCCCCCOC(=O)c1ccccc1C(=O)OCCCCCCC(C)C
active: [6] 0.206 µM
inactive: CD69, CD69 (gene 969) | [1] | [2] | [3] | [4] | [5]

CCSC(C)CC1CC(=O)C(C(CC)=NOC/C=C/Cl)=C(O)C1 (stereo unspecified)
inactive: CD69, CD69 (gene 969) | [1] | [2] | [3] | [4] | [5] | [6]

CCOP(=S)(OCC)Oc1ccc(S(C)=O)cc1 (stereo unspecified)
active: [11] 3.31 µM | [8] 528 nM
not listed: [7] | [9] | [10] | [12]
inactive: all other assays above

O=C1C(Cl)=C(Cl)C(=O)c2ccccc21
active: [9] 7.68 µM

OCc1ccco1
active: [5] 26.7 µM
inactive: CD69, CD69 (gene 969) | [1] | [2] | [3] | [4] | [6] | [9]

O=C(Nc1ccc2[nH]ccc2c1)c1cc2cc(F)ccc2n1Cc1cccc(F)c1
inactive: [10]
active: CD69, CD69 (gene 969) 10.6 µM | [1] 9.29 µM | [2] 12.7 µM | [3] 9.98 µM | [4] 6.87 µM | [5] 6.62 µM | [6] 14.6 µM

CC(C)(c1ccccc1)c1ccc(O)c(C(C)(C)c2ccccc2)c1
inactive: [12]
active: CD69, CD69 (gene 969) 11.9 µM | [1] 9.77 µM | [2] 11.4 µM | [3] 8.97 µM | [4] 11.4 µM | [5] 6 µM | [6] 13 µM
